Experiment [1] in a line: P-glycoprotein substrates identified in KB-8-5-11 adenocarcinoma cell line, qHTS therapeutic library screen (AID 1346987). Further: nearly all actives have a fitted effect of over 65% in size. An outline of the steps:
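In this qHTS, P-gp-rich KB-8-5-11 cells received library compounds across a concentration range. Viability was quantified by luminescence after 72 h at 37 degree C.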

Experiment [2] is described as follows: qHTS of pediatric cancer cell lines to identify multiple opportunities for drug repurposing: Primary screen for TC32 cells (AID 1347089). Further: nearly all actives have a fitted effect of over 60% in size. An outline of the steps: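 Luminescent ATP read-out (CellTiter-Glo) of metabolically active TC32 cells after 48 h exposure. Concentration-response curves came from 11-point (MIPE, 0.78 nM–46 µM) or 8-point (NPC, 0.59 nM–46 µM) primary titrations; follow-up used 11 points.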
A general note: In qHTS, concentration-response curves come from the screen itself.

Experiment [3] can be described thus: qHTS of pediatric cancer cell lines to identify multiple opportunities for drug repurposing: Primary screen for SJ-GBM2 cells (AID 1347091). The gist of the method: (§1)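 Eight- or eleven-point concentration series, 48 h treatment at 37 degrees C in growth media; readout CellTiter-Glo luminescence. Potency and efficacy were taken from the concentration-response curves.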

The nature of experiment [4]: NS1 protein of Zika virus - qHTS assay to identify small molecule inhibitors in human HEK 293 cells (AID 1347053). Further: nearly all actives have a fitted effect of over 55% in size. An outline of the steps: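 Read-out is a two-antibody TR-FRET for ZIKV NS1, normalized between uninfected cells and infected cells. Compound added 1 h before MR766 infection at MOI 0.5; human HEK 293 cells incubated 24 h, 37 C.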
Experiment [5] is described as follows: qHTS of pediatric cancer cell lines to identify multiple opportunities for drug repurposing: Primary screen for DAOY cells (AID 1347090). Further: nearly all actives have a fitted effect of over 55% in size. An outline of the steps:
as §1

This is an account of results in PubChem BioAssay (NCATS).

Where “and” joins values, the source holds several entries; their conditions need not be identical. Equal values may be shown once. Records with an inconclusive call do not appear. Calls of active or inactive are those of the source. The call rests on the fitted dose curve; in most records, active means well fitted curve in the direction sought with a large enough effect; inconclusive means small, poorly fitted or top-dose-only effect, or another doubt; inactive means no such curve, though single readings can be large; an effect the other way counts as inactive or inconclusive.
Potency means the concentration at half of the fitted maximal effect.

For the compound `COc1cc2c(cc1O)CCC1C2CC[C@@]2(C)C1CC[C@@H]2O` (stereo not given in full), the Potency in experiment [1] is 1.32 µM (active); in experiment [2], 18600 nM (active); in experiment [3], 833 nM (active).
`COc1ccc(S(=O)(=O)Nc2cccnc2Nc2ccc(O)cc2)cc1`: the Potency in experiment [1] is 418 nM (active) and 920 nM (active); in experiment [2], 8290 nM (active); in experiment [3] it was 23.5 nM (active).
`CCCNC(=O)[C@H]1O[C@H]1C(=O)N[C@H](C(=O)N1CCC[C@@H]1C(=O)OC)C(C)CC` (stereo not given in full): in experiment [1], the Potency result was “inactive”. In addition, the Potency in experiment [3] was 23500 nM (active).
On to `CN(C)CC(=O)N1CCC(c2ccc(NC(=O)c3ncc(C#N)[nH]3)c(C3=CCCCC3)c2)CC1`, for which the Potency entry in experiment [1] and in experiment [2] was “inactive” in each case. Also, the Potency in experiment [3] is 18700 nM (active).
For the compound `CN1C(C(=O)Nc2ccccn2)=C(O)c2sc(Cl)cc2S1(=O)=O`, the Potency entry in experiment [1], in experiment [4] and in experiment [3] was “inactive” throughout.
Regarding `COc1ccc(C=Cc2cc(OC)c(OC)c(OC)c2)cc1NC(=O)[C@H](N)CO`, the Potency in experiment [1] was 0.0059 µM (active); in experiment [2], 41.5 nM (active); in experiment [5] it was 9.3 nM (active); in experiment [3], 1 nM (active).
Take `FC(F)c1nc2ccccc2n1-c1nc(N2CCOCC2)nc(N2CCOCC2)n1`: the Potency in experiment [1] is 1.16 µM (active); in experiment [4], 1870 nM (active); in experiment [3], 74.3 nM (active).
On to `NC(=O)N1CCC(CC(=O)N2CCC([C@H]3c4ncc(Br)cc4CCc4cc(Cl)cc(Br)c43)CC2)CC1`, for which the values for the Potency in experiment [1], in experiment [5] and in experiment [3] were 7.43 µM (active), 23500 nM (active) and 16600 nM (active), respectively.
Regarding `COc1cc(N2CCC(C(N)=O)CC2)ccc1Nc1nc(N)c(Cl)c(Nc2ccccc2S(=O)(=O)C(C)C)n1`, the Potency result in experiment [1] and in experiment [3] was “inactive” each time. The Potency in experiment [2] is 2620 nM (active); in experiment [5], 187 nM (active).
As to `C[C@H](NC(=O)C(C#N)=Cc1cccc(Br)n1)c1ccccc1`, the Potency in experiment [1] was 20.9 µM (active); in experiment [3], 2960 nM (active). In addition, the Potency result in experiment [2] was “inactive”.
Regarding `COc1cc2c(cc1OC)[C@@H]1C(=O)c3ccc4c(c3O[C@@H]1CO2)C=CC(C)(C)O4`, the Potency in experiment [1] was 5.17 µM (active); in experiment [5], 74.3 nM (active); in experiment [3] it was 18700 nM (active).
On to `C[C@H]1[C@@H](OC(=O)CCC(=O)O)O[C@@H]2O[C@@]3(C)CC[C@@H]4[C@H](C)CC[C@@H]1[C@@]24OO3`, for which the Potency is 16.6 µM (active) in experiment [1], 14700 nM (active) in experiment [2] and 11800 nM (active) in experiment [5].
Regarding `c1cc(N[C@@H]2CCNC2)nc(-c2cnc3ccc(-c4cn[nH]c4)cn23)c1`, in experiment [1], the Potency entry was “inactive”. Further, the Potency in experiment [3] is 16600 nM (active).
For the compound `Cn1cc(CNCC2CCN(c3ncc(C(=O)NO)cn3)CC2)c2ccccc21`, the Potency in experiment [1] was 1.05 µM (active); in experiment [2], 415 nM (active); in experiment [5] it was 235 nM (active); in experiment [3] it was 74.3 nM (active).
Take `Nc1nc(N)c2nc(-c3cccc(O)c3)c(-c3cccc(O)c3)nc2n1`: the Potency in experiment [1] is 11.8 µM (active); in experiment [2], 18600 nM (active); in experiment [5] it was 7430 nM (active); in experiment [3], 8330 nM (active).
For the compound `O=C(C=Cc1ccc(CN(CCO)CCc2c[nH]c3ccccc23)cc1)NO`, the Potency in experiment [1] was 0.59 µM (active); in experiment [2], 930 nM (active); in experiment [5], 469 nM (active); in experiment [3], 118 nM (active).
Take `Cc1[nH]c(C=C2C(=O)Nc3ccccc32)c(C)c1CCC(=O)O`: the Potency result in experiment [4] is “inactive”. Besides, the Potency in experiment [2] was 7390 nM (active); in experiment [5], 2960 nM (active); in experiment [3], 935 nM (active).
